Most compounds without a hit are left out; they make up all but 11% or so of the library.
USP17 block: inhibitors of human USP17 deubiquitinase. A8MUK1. purified USP17, Ub-rhodamine cleavage fluorescence, 3 h. inhibition, % at 50 µM. 47,000 tested, 6.5% active. AID 1645855
USP30 inh: human USP30 deubiquitinase inhibition; Q70CQ3; purified USP30, Ub-rhodamine cleavage fluorescence; inhibition, % at 25 µM; 47,000 tested, 5.3% active; AID 1645860
Target sequence (Q70CQ3 whole entry, looked up): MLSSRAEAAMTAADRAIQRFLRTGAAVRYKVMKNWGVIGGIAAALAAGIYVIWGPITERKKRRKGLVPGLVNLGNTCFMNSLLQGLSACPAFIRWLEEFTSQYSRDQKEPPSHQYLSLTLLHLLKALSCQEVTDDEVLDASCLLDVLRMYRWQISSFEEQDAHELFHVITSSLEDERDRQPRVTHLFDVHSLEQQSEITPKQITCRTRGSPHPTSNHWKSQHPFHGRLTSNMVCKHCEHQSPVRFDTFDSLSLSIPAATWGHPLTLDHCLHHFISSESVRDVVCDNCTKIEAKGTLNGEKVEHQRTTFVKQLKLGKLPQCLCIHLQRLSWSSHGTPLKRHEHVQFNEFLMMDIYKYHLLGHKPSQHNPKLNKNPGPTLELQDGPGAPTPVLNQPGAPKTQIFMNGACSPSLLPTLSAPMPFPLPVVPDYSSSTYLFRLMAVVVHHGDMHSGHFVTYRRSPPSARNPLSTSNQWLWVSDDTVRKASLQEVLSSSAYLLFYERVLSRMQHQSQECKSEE
USP28 inh: blocks human USP28 ubiquitin-rhodamine cleavage. AID 1645857. purified USP28, Ub-rhodamine cleavage fluorescence, 30 min. Q96RU2. 47,000 tested, 3% active. inhibition, % at 25 µM
* hit, by the source's call; i = inactive; / = no result given. No stated cut-off is given here; in the data, active means inhibition above about 30%; inactive means the rest.

SMILES | USP17 block | USP30 inh | USP28 inh
CC1(C)Cc2c(c(-c3ccco3)nc3sc4c(NCc5ccccn5)ncnc4c23)CO1 | 37.8* | -6.8 | 12.8
COC(=O)c1ccc(CSc2nc3ccncc3n2CC(=O)N2CCCC2)cc1 | -25.5 | -17.7 | -9.8
CCCC(C)NC(=O)c1ccccc1-c1ccc(C(F)(F)F)cc1 (centres undefined) | 16.2 | 7.7 | 8.6
CC(=O)Nc1cccc(C(=O)Nc2ccc(CN3CCOCC3)cc2)c1 | 4.2 | 10.1 | 5.4
Cc1cccc(C(=O)N2CCc3cc(-c4nc(NC(=O)CN5CCCC5)sc4C)ccc32)c1 | 45.1* | -15.3 | 10.7
O=C(N[C@@H]1[C@@H](c2ccccc2)[C@@H](CO)N2CCCC[C@H]12)N1CCOCC1 | -92.3 | -350.8 | -112.9
COc1cc(NC(=O)CSc2cc(=O)n(C)c3cc(Cl)ccc23)cc(OC)c1OC | -15.2 | -1.7 | -3.1
CCC1CCCCN1C(=O)c1cc2c(=O)n3cccc(C)c3nc2n1Cc1ccccc1 (centres undefined) | 15.8 | 16.5 | 0.8
CCCCC/C=C/c1c(O)cc(CC=C(C)C)c(O)c1C=O | 18.5 | -27.6 | 22.7
O=C(CSc1nnc(C2CC2)n1-c1ccccc1)c1ccc(F)c(F)c1 | 2.8 | 32.2* | 6.4
COc1cc([C@@H]2c3c(C)nn(C)c3NC(=O)[C@H]2NC(=O)c2ccccc2)cc2c1OCCO2 | -14.6 | -22.7 | -10.3
N#Cc1cccc(C(=O)NCC2(O)CCc3ccccc32)c1 (centres undefined) | -19.3 | -6.8 | -23.9
COc1ccc(NC(=O)CSc2ccc(F)cc2)cc1 | 28.1 | 33.6* | 29.2
Cc1ccccc1-c1noc(-c2ccccc2OCC(=O)NC(C)C)n1 | 61.8* | 49.3* | 14.3
NC(=O)COc1ccc2c(Cc3ccccc3F)noc2c1 | 2.4 | 9.9 | 8.7
CCOC(=O)c1noc2ncn(Cc3nc(-c4cccc(C)c4)oc3C)c(=O)c12 | 0.4 | 2.0 | 3.7
COc1ccccc1C(=O)N1Cc2ccccc2N(C)C(C)C1 (centres undefined) | -8.8 | 0.4 | -8.2
CC(=O)Nc1ccc(S(=O)(=O)Nc2ccc(Nc3ccc(-n4cccn4)nn3)cc2)cc1 | 36.3* | 50.2* | -0.1
Cc1ccc(S(=O)(=O)CC(O)COc2ccc(C#N)cc2)c(C)c1 (centres undefined) | -12.7 | -10.7 | -12.9
COc1ccc(NC(=O)Cn2c(=O)n(CC(=O)NCc3ccc(C)cc3)c(=O)c3sccc32)cc1OC | 71.3* | 75.3* | 70.4*
O=C(NC(Cc1ccccc1)c1nc2ccccc2[nH]1)c1ccc(-n2cnnn2)cc1 (centres undefined) | 11.3 | 18.5 | 2.2
Cc1ccnc2nc(NC(=O)c3ccc(Cl)cc3)nn12 | 21.2 | 16.8 | 3.6
O=C(NCCn1cnc2cc(C(=O)N3CCCC3)ccc21)Nc1ccc(Cl)cc1 | -12.6 | -7.2 | -11.2
CN(C)S(=O)(=O)N1CCCC(Cc2cnc(-c3cnn(C)c3)cn2)C1 (centres undefined) | -5.2 | -59.2 | -0.7
Cc1ccc(-c2cnc(NC3CCCCC3)nc2)cc1 | -1.5 | -0.5 | -0.1
SMILES | USP17 block | USP30 inh | USP28 inh
O=C(O)c1ccccc1N(Cc1ccccc1)C(=O)COc1ccccc1 | 8.8 | -56.3 | -5.8
Cc1cc(C(=O)COc2ncnc3c(Cl)cc(Cl)cc23)c(C)n1CC1CCCO1 (centres undefined) | -6.7 | -27.4 | 0.8
Cn1c(O)c(C2=Nc3ccccc3SC(c3cccc(O)c3)C2)c(=O)[nH]c1=O (centres undefined) | 39.2* | -26.9 | 14.5
O=C(O)c1c(Oc2ccc(Cl)cc2)c(-c2ccccc2)nc2ccccc12 | 15.6 | 13.9 | 4.0
O=C(CSc1nnc(-c2cccnc2)o1)Nc1ccc(F)cc1 | 15.7 | 26.7 | 3.2
Cc1nc(SCC(=O)NC2CCCC2)c2oc3ccccc3c2n1 | 24.6 | 38.3* | 12.6
COc1ccc(N2CCN(C(=O)CN3C(=O)[C@H]4CCCN4c4ncccc43)CC2)cc1 | 34.1* | -73.9 | -19.9
COc1ccc(NS(=O)(=O)c2cc(Cl)ccc2Cl)cc1S(=O)(=O)N1CCOCC1 | 0.3 | 8.8 | -1.5
O=C(c1nnn(-c2ccccc2)n1)N1CCC(Cc2ccccc2)CC1 | 10.4 | 30.9* | 39.2*
Cc1cc(Sc2ccccc2NC(=O)c2ccc3c(c2)OCO3)n2ncnc2n1 | -17.6 | 12.4 | 7.9
O=C(Cn1c(=O)c2ccccc2n(CC(=O)Nc2cc(Cl)cc(Cl)c2)c1=O)NCc1ccco1 | 29.7 | 39.5* | 17.0
O=C1CN(Cc2ccc(F)cc2)S(=O)(=O)c2ccccc2N1Cc1ccccc1F | 5.8 | 21.0 | 11.7
COc1ccc(-c2ncc(NC(=O)C3CC3)cn2)cc1 | -0.1 | 11.8 | -1.7
CC1Cc2ccccc2N1C(=O)CSc1ccccc1N (centres undefined) | 4.9 | 26.1 | 12.2
Cc1ccccc1NC(=O)CCC1CCCN(c2cc(NC3CC3)ncn2)C1 (centres undefined) | -14.5 | -34.8 | -12.4
Cc1nc(Nc2ncccn2)cc(C2CCCN2C(=O)C2CCOCC2)n1 (centres undefined) | 7.7 | 10.4 | -3.7
Cc1cc(C)cc(N2CC(C)Cn3c2nc2c3c(=O)n(CC(=O)OCc3ccccc3)c(=O)n2C)c1 (centres undefined) | 0.0 | 0.8 | -0.5
CCn1cnc2c(-c3ccccc3)cn(CC(=O)NCc3ccc4c(c3)OCO4)c2c1=O | 50.6* | 19.7 | 8.7
c1ccc(-c2ccc(-c3nc(-c4ccc5c(c4)OCCCO5)cs3)s2)nc1 | -3.3 | -29.9 | 0.7
COc1ccc(-c2nc(Cn3nnc(C(=O)Nc4ccc(C)c(C)c4)c3N)c(C)o2)cc1 | 79.8* | 7.6 | -1.8
O=S1(=O)NC(=NCCc2cccc(F)c2)c2ccccc21 | 49.4* | 33.5* | 6.2
CC(=O)N1CCc2cc(Br)cc(S(=O)(=O)NCc3ccc(F)cc3)c21 | -22.7 | -7.6 | -4.4
CCC(C(=O)Nc1ccccc1F)n1c(SCc2cccc(F)c2)nc2ccncc21 (centres undefined) | 5.1 | -0.7 | 13.0
Cc1nc(-c2cccc(C(=O)N3CCCN(c4nc5cccnc5o4)CC3)c2)no1 | 2.0 | 14.4 | 3.3
Cc1ccc(-c2cc(C(=O)Nc3nc(-c4ccc5ccccc5c4)cs3)c3ccccc3n2)cc1C | 5.6 | -55.4 | -14.2
SMILES | USP17 block | USP30 inh | USP28 inh
COc1cccc(CNC(=O)c2snc(-c3ccccn3)c2N)c1 | 14.6 | 0.8 | 21.6
Cc1ccc2oc(SCC(=O)Nc3ccc4c(c3)OCO4)nc2n1 | 1.0 | -5.7 | 3.4
CC(C)(C)C(=O)Cn1c(=O)n(-c2ccc(CC(=O)NC3CCCC3)cc2)c(=O)c2ccccc21 | -17.4 | -54.5 | -15.2
COc1ccc(Nc2ncnc3c2c(-c2ccccc2)cn3-c2ccc(F)cc2)cc1Cl | 18.6 | 11.0 | 8.8
O=C(CSc1n[nH]c(-c2cc(Br)ccc2O)n1)NCCc1ccccc1 | 37.7* | 10.5 | 24.8
COc1ccccc1-c1cc(CNCCN)n(Cc2ccc3ccccc3c2)n1 | -12.6 | 44.5* | 30.4*
Cc1ccccc1NC(=O)Cn1cncc(-c2nc(-c3ccccc3)cs2)c1=O | 60.2* | -153.8 | -10.6
COCCN(C)c1nc(C2CCN(Cc3cc(C)on3)CC2)cc2c1ncn2C | -43.0 | -23.8 | -17.7
COc1ccc(C2C3=C(CC(c4ccco4)CC3=O)Nc3ccccc3N2C(=O)C(F)(F)F)cc1 (centres undefined) | -0.2 | -8.6 | -0.2
Cc1nnc2cc(N3CCN(S(=O)(=O)c4ccc(F)cc4)CC3)cnn12 | -0.6 | -0.4 | -12.9
CCN(CC)S(=O)(=O)c1cccc(C(=O)c2c(-c3ccc(OC)cc3OC)cc3ccccn23)c1 | / | 3.4 | 0.0
CN1CC(=O)N(C2CCNC2)Cc2c(NC3Cc4ccccc4C3)ncnc21 (centres undefined) | 49.9* | 11.5 | 19.7
O=C(CCC(=O)N(CC(=O)NC1CCCC1)Cc1ccccc1)Nc1ccccn1 | -12.1 | 26.8 | 10.9
COC(=O)CN1c2ccccc2NC2=C(C(=O)CC(C)(C)C2)C1c1cccs1 (centres undefined) | 2.3 | 30.9* | 9.1

Screens as filed in PubChem BioAssay.
